Experimental data: PubChem BioAssay (Tox21)
Inconclusive results are not listed. Activity calls are given as the source filed them. Unless noted, calls come from the whole dose curve; as a rule, active = well fitted curve in the direction sought with a large enough effect in the repeat runs; inconclusive = weak or mixed curves; inactive = no such curve, though single readings can be large; an effect the other way counts as inactive or inconclusive.

Columns and labels:
[1] = qHTS assay to identify small molecule antagonists of the estrogen related receptor (ERR) signaling pathway from Tox21 library - cell viability counter screen (AID 1224834); note: nearly all actives have a fitted effect of over 30% in size
Method in brief: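 ERR cells, 2,000/well; 6 h settle at 37 C/5% CO2; pin-tool compound transfer in DMSO; 17.5 h at 37 C; CellTiter-Fluor, 30 min; fluorescence intensity.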

[2] = biological target: Luciferin 4-monooxygenase (Photinus pyralis) (UniProt P08659); assay: qHTS assay to identify small molecule inhibitors of firefly luciferase (AID 1224835); note: nearly all actives have a fitted effect of over 25% in size; note: potency is the fitted concentration of half-maximal effect
Sequence of Luciferin 4-monooxygenase (Photinus pyralis) (P08659 whole entry, looked up): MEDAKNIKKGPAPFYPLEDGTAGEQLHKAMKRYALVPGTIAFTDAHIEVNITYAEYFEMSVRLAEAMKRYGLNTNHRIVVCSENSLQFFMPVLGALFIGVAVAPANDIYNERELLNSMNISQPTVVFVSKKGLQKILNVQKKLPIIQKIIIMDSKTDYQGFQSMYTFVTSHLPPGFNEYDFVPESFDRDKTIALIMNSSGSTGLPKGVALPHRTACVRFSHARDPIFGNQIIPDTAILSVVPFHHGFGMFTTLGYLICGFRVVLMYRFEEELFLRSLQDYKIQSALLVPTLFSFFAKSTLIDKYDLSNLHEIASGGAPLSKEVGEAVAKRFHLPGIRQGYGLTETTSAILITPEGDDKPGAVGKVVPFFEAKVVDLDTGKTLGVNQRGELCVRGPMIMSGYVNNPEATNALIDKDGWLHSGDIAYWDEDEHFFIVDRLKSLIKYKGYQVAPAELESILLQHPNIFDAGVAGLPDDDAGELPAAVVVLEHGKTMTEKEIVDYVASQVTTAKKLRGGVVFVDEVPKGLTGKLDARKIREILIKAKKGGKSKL
Method in brief: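 Quantitative HTS format; KM concentrations of both substrates. Purified P. pyralis FLuc activity quantified from luminescence images.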

[3] = qHTS assay to identify small molecule antagonists of the constitutive androstane receptor (CAR) signaling pathway - cell viability counter screen (AID 1224837); note: nearly all actives have a fitted effect of over 45% in size
Method in brief: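 Viability was measured with CellTiter-Fluor in a HepG2 line carrying stably transfected hCAR and a CYP2B6-2.2kb construct. Cells were exposed for 23 hr at 37 C to 15 compound concentrations with 50 nM CITCO as agonist.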

[4] = biological target: Nuclear receptor subfamily 1 group I member 3 (Homo sapiens) (UniProt Q14994); assay: qHTS assay to identify small molecule antagonists of the constitutive androstane receptor (CAR) signaling pathway (AID 1224838);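 note: HepG2 cells stably expressing hCAR with CYP2B6 luciferase reporter stimulated by CITCO; nearly all actives have a fitted effect of over 40% in size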
Sequence of Nuclear receptor subfamily 1 group I member 3 (Homo sapiens) (Q14994 whole entry, looked up): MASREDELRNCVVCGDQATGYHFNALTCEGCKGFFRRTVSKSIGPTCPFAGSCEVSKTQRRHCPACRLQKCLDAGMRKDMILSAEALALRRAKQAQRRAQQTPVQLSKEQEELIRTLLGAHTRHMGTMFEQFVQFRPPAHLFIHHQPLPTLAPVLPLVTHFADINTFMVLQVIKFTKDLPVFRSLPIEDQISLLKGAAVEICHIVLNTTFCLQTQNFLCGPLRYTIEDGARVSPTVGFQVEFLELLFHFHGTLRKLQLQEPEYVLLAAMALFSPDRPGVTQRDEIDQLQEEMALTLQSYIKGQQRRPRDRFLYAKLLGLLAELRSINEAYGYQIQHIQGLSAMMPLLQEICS
Method in brief: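 Antagonist mode used CITCO at a final 50 nM to activate CAR in human hepatoma HepG2 cells carrying stable hCAR and a 2.2 kb CYP2B6 promoter-luciferase construct. Compounds were tested at 15 concentrations over 24 h, with luminescence as the end point.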

[5] = biological target: Nuclear receptor subfamily 1 group I member 3 (Homo sapiens) (UniProt Q14994); assay: qHTS assay to identify small molecule agonists of the constitutive androstane receptor (CAR) signaling pathway (AID 1224839); note: nearly all actives have a fitted effect of over 15% in size; note: potency is the fitted concentration of half-maximal effect
Method in brief: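 Stable hCAR/CYP2B6-2.2kb HepG2 line in DMEM with 10% FBS; compounds (15 concentrations) and 0.75 uM PK11195 final, 24 h at 37 C/5% CO2, then ONE-Glo luminescence after 30 min.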

[6] = qHTS assay to identify small molecule antagonists of the estrogen related receptor signaling pathway with the pleiotropic PPARgamma coactivator (PGC) from Tox21 10K library - cell viability counter screen (AID 1224840; active = well fitted cell-killing curve with a large enough effect in the repeat runs, not every such curve was filed as active; note: nearly all actives have a fitted effect of over 40% in size)
Method in brief: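 Multiplexed viability counter screen in the PGC/ERR cell line: cells treated with DMSO-dissolved compounds for 17.5 hours at 37 C, then viability measured as CellTiter-Fluor fluorescence.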

[7] = biological target: Thyrotropin receptor (Homo sapiens) (UniProt P16473); assay: qHTS assay to identify small molecule agonists of the thyroid stimulating hormone receptor (TSHR) signaling pathway (AID 1224843; calls by dose curve; note: nearly all actives have a fitted effect of over 45% in size)
Sequence of Thyrotropin receptor (Homo sapiens) (P16473 whole entry, looked up): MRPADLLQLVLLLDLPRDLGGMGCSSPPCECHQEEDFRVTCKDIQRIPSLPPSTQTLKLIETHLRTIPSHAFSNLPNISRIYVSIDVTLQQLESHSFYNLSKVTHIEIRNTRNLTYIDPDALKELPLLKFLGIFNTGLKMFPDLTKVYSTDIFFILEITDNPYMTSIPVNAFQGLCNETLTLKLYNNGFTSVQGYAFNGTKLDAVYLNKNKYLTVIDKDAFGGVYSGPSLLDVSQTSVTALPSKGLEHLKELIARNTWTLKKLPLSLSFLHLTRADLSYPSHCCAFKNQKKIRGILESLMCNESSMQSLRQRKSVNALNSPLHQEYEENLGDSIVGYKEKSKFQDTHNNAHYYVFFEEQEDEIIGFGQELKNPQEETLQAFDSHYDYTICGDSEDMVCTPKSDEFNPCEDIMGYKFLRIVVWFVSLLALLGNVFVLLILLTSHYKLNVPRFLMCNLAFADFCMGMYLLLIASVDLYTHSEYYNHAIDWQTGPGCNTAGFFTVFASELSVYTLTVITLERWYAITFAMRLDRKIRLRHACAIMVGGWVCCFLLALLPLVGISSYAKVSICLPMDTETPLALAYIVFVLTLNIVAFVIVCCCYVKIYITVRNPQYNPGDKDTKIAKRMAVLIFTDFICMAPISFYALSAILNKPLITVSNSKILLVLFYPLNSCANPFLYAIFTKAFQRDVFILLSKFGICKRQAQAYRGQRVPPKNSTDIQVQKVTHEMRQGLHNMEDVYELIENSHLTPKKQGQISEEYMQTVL
Method in brief: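 Using 15 concentrations per compound in triplicate, cAMP production was monitored in TSHR-HEK293 cells after 30 min compound incubation at RT; HTRF reagents followed, with fluorescence intensity recorded after 1 h.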

[8] = qHTS assay to identify small molecule agonists of the hypoxia (HIF-1) signaling pathway - cell viability counter screen (AID 1224844; calls by dose curve; note: nearly all actives have a fitted effect of over 50% in size)
Method in brief: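 Cytotoxicity was measured in parallel with the HRE-driven beta-lactamase readout: after 17 hrs of compound exposure at 37C, HRE-bla ME-180 cells received CellTiter-Glo and luminescence was recorded 30 min later.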

[9] = qHTS assay to identify small molecule agonists of H2AX (AID 1224845; active = well fitted activation curve with a large enough effect in the signal ratio in the repeat runs, not every such curve was filed as active; the % refers to the signal ratio)
Method in brief: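 Wild-type CHO-K1 cells plated overnight, then exposed 3 hr at 37C to compounds at 15 concentrations (0.76% DMSO). Lysed, then HTRF anti-pH2AX(S139)-cryptate/anti-H2AX-d2 detection after 24 hr at room temperature; emissions 665 and 620 nm.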

[10] = qHTS assay to identify small molecule agonists of the hypoxia (HIF-1) signaling pathway (AID 1224846; active = well fitted activation curve with a large enough effect in the signal ratio in the repeat runs, not every such curve was filed as active; the % refers to the signal ratio)
Method in brief: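 Compounds from the Tox21 10K library, dissolved in DMSO, are tested for induction of a hypoxia response element–controlled beta-lactamase reporter in ME-180 cells. Exposure lasts 17 hrs at 37C after a 5 hr settling period, followed by CCF4-AM FRET substrate.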

[11] = qHTS assay to identify small molecule agonists of H2AX - cell viability counter screen (AID 1224847; calls by dose curve; note: top concentration of the series differs between compounds; nearly all actives have a fitted effect of over 30% in size)
Method in brief: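 Viability of CHO-K1 (wild type) cells after 3 hr compound exposure was measured by CellTiter-Glo luminescence.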

[12] = qHTS RealTime-Glo MT Cell Viability Assay in HepG2 cells - 24 hour (AID 1224867); note: nearly all actives have a fitted effect of over 50% in size
Method in brief: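 Compound treatment began 5 h after plating HepG2 cells (600/well) with NanoLuc luciferase and prosubstrate. Plates stayed at 37 C for 40 h; luminescence was captured at six time points, 0 h through 40 h.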

[13] = qHTS RealTime-Glo MT Cell Viability Assay in HEK293 cells - 32 hour (AID 1224868); note: top concentration of the series differs between compounds; nearly all actives have a fitted effect of over 50% in size
Method in brief: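 Quantitative high-throughput screen of the Tox21 10K library in HEK293: cells and RealTime-Glo reagents plated together, compound added at 5 h, luminescence monitored through 40 h at 37 C.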

[14] = A CellTox Green Cytotoxicity Assay to monitor cytotoxicity in HEK293 cells - 0 hour (AID 1224869); note: nearly all actives have a fitted effect of over 50% in size
Method in brief: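 Cells (HEK293, 600/well) and dye reagent are dispensed together. After 5 h at 37 C, 23 nL compound is pinned in. Plates stay at 37 C for 40 h with fluorescence read at 0h, 8h, 16h, 24h, 32h and 40h.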

[15] = qHTS assay to identify small molecule agonists of the constitutive androstane receptor (CAR) signaling pathway - cell viability counter screen (AID 1224836); note: nearly all actives have a fitted effect of over 45% in size
Method in brief: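 Fluorescence from CellTiter-Fluor indicates live cells after 23 h exposure. The human hepatoma line expresses hCAR and a CYP2B6-2.2kb reporter. Incubation medium contains 0.75 uM PK11195 (final).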

[16] = qHTS assay to identify small molecule agonists of the estrogen related receptor signaling pathway with the pleiotropic PPARgamma coactivator (PGC) from Tox21 10K library (AID 1224842); note: nearly all actives have a fitted effect of over 15% in size
Method in brief: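 PGC/ERR reporter cells (NTP line) were seeded 2,000 per well, rested 6 h at 37 C/5% CO2, then pin-dosed with compounds in DMSO for 18 h at 37 C; luciferase read by One-Glo luminescence after 30 min at room temperature.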

[17] = qHTS assay to identify small molecule antagonists of the estrogen related receptor (ERR) signaling pathway from Tox21 library (AID 1224848); note: nearly all actives have a fitted effect of over 50% in size; note: potency is the fitted concentration of half-maximal effect
Method in brief: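 Tox21 10K compounds in DMSO tested for ERR pathway antagonism in NTP's ERR cell line; 18 h, 37 C exposure; ONE-Glo luminescence.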

[18] = qHTS assay to identify small molecule agonists of the estrogen related receptor (ERR) signaling pathway from Tox21 library (AID 1224849; calls by dose curve; note: nearly all actives have a fitted effect of over 15% in size); settings: ERR reporter cell line, ONE-Glo luciferase, 18 h; at 92.4 µM (top of the series) unless noted
Method in brief: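 Cells carrying the ERR reporter were plated and allowed to settle for 6 h, exposed to library compounds for 18 h at 37 C, then lysed with ONE-Glo and luminescence measured.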

[19] = qHTS assay to identify small molecule antagonists of the estrogen related receptor signaling pathway with the pleiotropic PPARgamma coactivator (PGC) from Tox21 10K library (AID 1224841; call rule not given here)
Method in brief: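 Steps: plate 2,000 PGC/ERR cells per well; incubate 6 h at 37 C with 5% CO2; transfer compounds from DMSO stocks by pin tool; incubate 18 h at 37 C; add One-Glo; measure luminescence 30 min later.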
% is set by controls: 0 for no effect and ±100 for the full control effect.

CCNc1nc(NCC)nc(SC)n1
inactive: Potency [1] | Potency [2] | Potency [3] | Potency [4] | Potency [5] | Potency [6] | Potency [7] | Potency [8] | outcome [9] | outcome [10] | Potency [11] | Potency [12] | Potency [13] | outcome [14]

C[C@H](CN1CCOCC1)C(C(=O)N1CCCC1)(c1ccccc1)c1ccccc1
active: Potency [17] 66.3 µM
inactive: Potency [1] | Potency [2] | Potency [15] | Potency [6] | Potency [16] | Potency [8] | outcome [9] | outcome [10] | Potency [11] | activity change, positive = activation [18] -33.1% | Potency [12] | outcome [14]

C(COCC1CO1)OCC1CO1 (configuration not stated)
inactive: Potency [1] | Potency [2] | Potency [3] | Potency [4] | Potency [5] | Potency [6] | Potency [19] | Potency [16] | Potency [7] | Potency [8] | outcome [9] | outcome [10] | Potency [11] | Potency [17] | activity change, positive = activation [18] 0.301% | Potency [12] | outcome [14]

CCCC(C)(COC(N)=O)COC(N)=O
inactive: Potency [1] | Potency [2] | Potency [3] | Potency [4] | Potency [5] | Potency [6] | Potency [19] | Potency [16] | Potency [7] | Potency [8] | outcome [9] | outcome [10] | Potency [11] | Potency [17] | Potency [12] | Potency [13] | outcome [14]

CCCCOC(C)=O
inactive: Potency [1] | Potency [2] | Potency [15] | Potency [6] | Potency [7] | Potency [8] | outcome [9] | outcome [10] | Potency [11] | Potency [12] | Potency [13] | outcome [14]

CCC(=O)OC1(c2ccccc2)CCN(C)CC1
inactive: Potency [1] | Potency [2] | Potency [15] | Potency [4] | Potency [5] | Potency [6] | Potency [7] | Potency [8] | outcome [9] | Potency [11] | Potency [12] | outcome [14]

C[N+]1(C)CCCCC1
inactive: Potency [1] | Potency [2] | Potency [15] | Potency [5] | Potency [6] | Potency [7] | Potency [8] | outcome [9] | outcome [10] | Potency [11] | Potency [12] | Potency [13] | outcome [14]

N#CN=C1SCCN1Cc1ccc(Cl)nc1
inactive: Potency [1] | Potency [2] | Potency [15] | Potency [6] | Potency [19] | Potency [16] | Potency [7] | Potency [8] | outcome [9] | outcome [10] | Potency [11] | Potency [17] | activity change, positive = activation [18] 7.53% | Potency [12] | Potency [13] | outcome [14]

CCCCCCCCSC(=O)Oc1cc(Cl)nnc1-c1ccccc1
inactive: Potency [1] | Potency [2] | Potency [15] | Potency [6] | Potency [8] | outcome [9] | outcome [10] | Potency [12] | outcome [14]

CCN(CC)C1CCCCC1
inactive: Potency [1] | Potency [2] | Potency [3] | Potency [4] | Potency [5] | Potency [6] | Potency [19] | Potency [16] | Potency [8] | outcome [9] | outcome [10] | Potency [11] | Potency [17] | Potency [12] | Potency [13] | outcome [14]

CCN[C@@H](C)Cc1ccccc1
inactive: Potency [1] | Potency [2] | Potency [15] | Potency [6] | Potency [19] | Potency [16] | Potency [7] | Potency [8] | outcome [9] | Potency [11] | Potency [17] | Potency [12] | outcome [14]

CON(C)C(=O)Nc1ccc(Br)c(Cl)c1
active: Potency [2] 39.9 µM | Potency [5] 48.6 µM
inactive: Potency [1] | Potency [3] | Potency [4] | Potency [6] | Potency [19] | Potency [16] | Potency [7] | Potency [8] | outcome [9] | outcome [10] | Potency [11] | Potency [17] | Potency [12] | outcome [14]

CCOC(=O)c1ncn2c1CN(C)C(=O)c1c(I)cccc1-2
inactive: Potency [1] | Potency [2] | Potency [15] | Potency [6] | Potency [7] | Potency [8] | outcome [9] | outcome [10] | Potency [11] | Potency [12] | Potency [13] | outcome [14]

CC(C)(C)C(=O)C(Cl)Cl
inactive: Potency [1] | Potency [2] | Potency [15] | Potency [4] | Potency [6] | Potency [7] | Potency [8] | outcome [9] | outcome [10] | Potency [11] | Potency [12] | outcome [14]

CC(Cl)(Cl)Cl
inactive: Potency [1] | Potency [2] | Potency [3] | Potency [4] | Potency [5] | Potency [6] | Potency [19] | Potency [16] | Potency [7] | Potency [8] | outcome [9] | outcome [10] | Potency [11] | Potency [17] | activity change, positive = activation [18] 4% | Potency [12] | Potency [13] | outcome [14]

Oc1ccc(Cc2ccc(O)cc2)cc1
active: Potency [2] 40.2 µM | Potency [5] 54.9 µM
inactive: Potency [1] | Potency [3] | Potency [4] | Potency [6] | Potency [19] | Potency [16] | Potency [7] | Potency [8] | outcome [9] | outcome [10] | Potency [11] | Potency [17] | activity change, positive = activation [18] 5.91% | Potency [12] | outcome [14]

C/C=C/CC#N
inactive: Potency [1] | Potency [2] | Potency [3] | Potency [4] | Potency [5] | Potency [6] | Potency [7] | Potency [8] | outcome [9] | outcome [10] | Potency [11] | Potency [12] | Potency [13] | outcome [14]

C[C@]12C=CC(=O)C=C1CC[C@@H]1[C@@H]2CC[C@@]2(C)[C@H]1CC[C@]2(C)O
inactive: Potency [1] | Potency [2] | Potency [3] | Potency [4] | Potency [5] | Potency [6] | Potency [19] | Potency [16] | Potency [7] | Potency [8] | outcome [9] | outcome [10] | Potency [11] | Potency [12] | Potency [13] | outcome [14]
